This note sets out measurements from PubChem BioAssay (NCI).

This is part of a sample that, as a whole, favours compounds with a hit. Of some 79,000 tested, about 15% had one in any assay. Unmarked numbers belong to inactive results. Active and inactive are the calls of the source. Rule as the data show it: active = growth inhibition above about 70%; inactive = the rest.

Test [1] is described as follows: NCI Yeast Anticancer Drug Screen. Data for the rad50 strain (AID 155).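 Also: 0% = growth of vehicle-only cultures of the same strain.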 Conditions: S. cerevisiae rad50 strain growth inhibition, stronger effect = higher value. The procedure, abridged: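 Genetically altered yeast (DNA repair pathway); compound treatment; growth inhibition vs vehicle ctrl.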
Test [2] in a line: NCI Yeast Anticancer Drug Screen. Data for the mec2-1 strain (AID 157). Conditions: S. cerevisiae mec2-1 strain, stronger effect = higher value. The procedure, abridged:
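Readout is yeast growth inhibition, normalised to vehicle-treated controls, in the mec2-1 strain exposed to compound.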

Test [3] in a line: NCI Yeast Anticancer Drug Screen. Data for the sgs1 mgt1 strain (AID 161).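 Also: 0% = growth of cultures given vehicle only.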 Conditions: S. cerevisiae sgs1 mgt1 strain, stronger effect = higher value. The gist of the method:
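Compounds are added to genetically altered yeast, and growth is compared with cultures given vehicle alone to give percent inhibition.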

Test [4] is described as follows: NCI Yeast Anticancer Drug Screen. Data for the cln2 rad14 strain (AID 165).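 Also: 0% = growth equal to vehicle treated cultures.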 Conditions: S. cerevisiae cln2 rad14 strain, stronger effect = higher value. The procedure, abridged:
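Relative to vehicle controls, growth inhibition of compound-treated cln2 rad14 yeast was recorded.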

A short description of test [5]: NCI Yeast Anticancer Drug Screen. Data for the bub3 strain (AID 167). The note with it: S. cerevisiae bub3 mutant strain, stronger effect = higher value. The procedure, abridged: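 Yeast carrying a defined mutation is treated with each compound, and growth is compared with that of vehicle-exposed cells to give inhibition.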
A short description of test [6]: NCI Yeast Anticancer Drug Screen. Data for the mlh1 rad18 strain (AID 175). Conditions: S. cerevisiae mlh1 rad18 strain growth inhibition, stronger effect = higher value. The gist of the method:
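Test agents were incubated with a yeast strain of defined genotype (DNA damage repair defect). Inhibition of growth was derived by comparison with vehicle-exposed cultures.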

The mark [7] stands for this setting: at 5.0 µM (retest, dose inferred, filed as 0.5).
[8] abbreviates: at 50.0 µM (retest, dose inferred, filed as 5.0).

Consider `O=C(O)c1c(Cl)c(Cl)c(Cl)c(Cl)c1-c1c2cc(I)c(=O)c(I)c-2oc2c(I)c(O)c(I)cc12`, for which the growth inhibition in test [1] (setting [7]) is 75% (active); in test [1] (setting [8]), 98% (active); in test [1] (at 50.0 µM), 91.3% (active); in test [2] (setting [7]) it was 99% (active); in test [2] (setting [8]), 99% (active); in test [2] (at 50.0 µM) it was 92.1% (active). Besides, the growth inhibition in test [3] (setting [7]) is 82% (active); in test [3] (setting [8]) it was 98% (active); in test [3] (at 50.0 µM), 91.6% (active); in test [4] (setting [7]), 98% (active); in test [4] (setting [8]), 97% (active); in test [4] (at 50.0 µM) it was 90.2% (active). In addition, the growth inhibition is 98% (active) in test [5] (setting [7]); 98% (active) in test [5] (setting [8]); 91.4% (active) in test [5] (at 50.0 µM); 97% (active) in test [6] (setting [7]); 97% (active) in test [6] (setting [8]); 91.2% (active) in test [6] (at 50.0 µM).
Take `CCN(CC)CC(O)CNc1ccc(C)c2sc3ccccc3c(=O)c12` (stereo not given): the growth inhibition in test [1] (setting [7]) is 12%; in test [1] (setting [8]) it was 99% (active); in test [1] (at 50.0 µM) it was 99.8% (active); in test [2] (setting [7]), 7%; in test [2] (setting [8]) it was 99% (active); in test [2] (at 50.0 µM), 99.8% (active). In addition, the growth inhibition in test [3] (setting [7]) is 28%; in test [3] (setting [8]), 100% (active); in test [3] (at 50.0 µM) it was 95.2% (active); in test [4] (setting [7]), 12%; in test [4] (setting [8]), 99% (active); in test [4] (at 50.0 µM) it was 99.5% (active). Also, the growth inhibition in test [5] (setting [7]) is 10%; in test [5] (setting [8]), 99% (active); in test [5] (at 50.0 µM), 99.5% (active); in test [6] (setting [7]), 14%; in test [6] (setting [8]), 99% (active); in test [6] (at 50.0 µM) it was 99.8% (active).
Regarding `CN(C)C1CCC(N=Nc2cc([N+](=O)[O-])ccc2C(=O)O)CC1` (stereo not given), the growth inhibition in test [1] (setting [7]) was -7%; in test [1] (setting [8]) it was 55%; in test [1] (at 50.0 µM), 86.2% (active); in test [2] (setting [7]) it was 7%; in test [2] (setting [8]), 23%; in test [2] (at 50.0 µM), 56.7%. In addition, the growth inhibition in test [3] (setting [7]) was -2%; in test [3] (setting [8]), 49%; in test [3] (at 50.0 µM), 83.6% (active); in test [4] (setting [7]), 1%; in test [4] (setting [8]), 18%; in test [4] (at 50.0 µM), 15.6%. Also, the growth inhibition in test [5] (setting [7]) was 7%; in test [5] (setting [8]), 87% (active); in test [5] (at 50.0 µM), 94.3% (active); in test [6] (setting [7]) it was -1%; in test [6] (setting [8]), 61%; in test [6] (at 50.0 µM), 84.9% (active).
`NC(CCCNc1nc(O)cc(=O)[nH]1)C(=O)O` (stereo not given): the growth inhibition in test [1] (setting [7]) is -166%; in test [1] (setting [8]), -176%; in test [1] (at 50.0 µM), 18.2%; in test [2] (setting [7]), -51%; in test [2] (setting [8]), -54%; in test [2] (at 50.0 µM) it was 13.4%. For the same molecule, the growth inhibition in test [3] (setting [7]) was -66%; in test [3] (setting [8]), -68%; in test [3] (at 50.0 µM), 7.3%; in test [4] (setting [7]) it was -63%; in test [4] (setting [8]), -80%; in test [4] (at 50.0 µM) it was 66%. In addition, the growth inhibition in test [5] (setting [7]) is -68%; in test [5] (setting [8]), -73%; in test [5] (at 50.0 µM), 0.7%; in test [6] (setting [7]), -127%; in test [6] (setting [8]), -125%; in test [6] (at 50.0 µM), -5%.
For the molecule `CCC(CC)COC(=O)c1ccc(O)c(O)c1`, the growth inhibition in test [1] (setting [7]) was -6%; in test [1] (setting [8]) it was 91% (active); in test [1] (at 50.0 µM) it was 98.8% (active); in test [2] (setting [7]) it was -5%; in test [2] (setting [8]), 72% (active); in test [2] (at 50.0 µM), 99.2% (active). In addition, the growth inhibition in test [3] (setting [7]) is -2%; in test [3] (setting [8]), 91% (active); in test [3] (at 50.0 µM) it was 48.1%; in test [4] (setting [7]), -14%; in test [4] (setting [8]), 98% (active); in test [4] (at 50.0 µM) it was 99.1% (active). Moreover, the growth inhibition is 1% in test [5] (setting [7]); 99% (active) in test [5] (setting [8]); 99.1% (active) in test [5] (at 50.0 µM); -6% in test [6] (setting [7]); 99% (active) in test [6] (setting [8]); 98.9% (active) in test [6] (at 50.0 µM).
